This note sets out measurements from PubChem BioAssay (NCATS).

Active and inactive are the calls of the source. Unless noted, the call rests on the fitted dose curve; in most records, active means well fitted curve in the direction sought with a large enough effect; inconclusive means small, poorly fitted or top-dose-only effect, or another doubt; inactive means no such curve, though single readings can be large; an effect the other way counts as inactive or inconclusive.

Assay [1] addresses Estrogen receptor (Homo sapiens) (UniProt P03372). Kind of assay: qHTS assay for small molecule antagonists of estrogen receptor alpha signaling (AID 588513; active means well fitted curve in the direction sought with a large enough effect in the signal ratio, with a control signal flat, not every such curve was filed as active; inconclusive means small, poorly fitted or top-dose-only effect, or effect the other way, or a change in a side signal; inactive means no such curve, though single readings can be large or run the other way; the % refers to the signal ratio; further: potency means the concentration at half of the fitted maximal effect). The essentials:
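ER-alpha-UAS-bla GripTite HEK 293 cells in 2% charcoal/dextran-treated FBS medium; compounds titrated (1:2, duplicate), then stimulated with 0.5 nM 17-beta-estradiol for 18 h at 37C. CCF4 beta-lactamase fluorescence; Hill-fit IC50 and efficacy.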

The target is the same in assay [2]. Kind of assay: qHTS assay for small molecule agonists of estrogen receptor alpha signaling (AID 588514; calls by dose curve;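 further: 0% = vehicle only and 100% = reference agonist; nearly all actives have a fitted effect of over 70% in size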). The essentials:
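Reporter-gene assay. […] controls beta-lactamase in HEK 293 GripTite cells; after 18 hrs with compound, CCF4 substrate is added for 2 hrs and fluorescence is read.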
Background: Quantitative high-throughput screening tests each substance at several concentrations.

Assay [3] deals with Peroxisome proliferator-activated receptor delta (Homo sapiens) (UniProt Q03181). Briefly: qHTS assay for small molecule agonists of peroxisome proliferator-activated receptor delta signaling (AID 588534; calls by dose curve;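 further: 0% = DMSO basal wells and 100% = positive control agonist at 10 µM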). The essentials:
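Reporter cells were plated and held 5 hrs at 37 C before compounds were added. After 18 hrs at 37 C, CCF4 dye was loaded for 2 hrs at RT and fluorescence measured.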

In assay [4] the target is Peroxisome proliferator-activated receptor gamma (Homo sapiens) (UniProt P37231). Kind of assay: qHTS assay for small molecule agonists of peroxisome proliferator-activated receptor gamma signaling (AID 588536; active means well fitted curve in the direction sought with a large enough effect in the signal ratio, with a control signal flat, not every such curve was filed as active; inconclusive means small, poorly fitted or top-dose-only effect, or effect the other way, or a change in a side signal; inactive means no such curve, though single readings can be large or run the other way; the % refers to the signal ratio;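 further: 0% = DMSO basal wells and 100% = rosiglitazone at 2 µM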). The essentials:
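HEK293 UAS-bla reporter line, 1% charcoal/dextran FBS; titration, 16 h, 37 C; CCF4 loading 2 h RT; fluorescence 460/530 nm. Normalized to rosiglitazone 2 uM = 100%, DMSO = 0%.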

The target is the same in assay [5]. Kind of assay: qHTS assay for small molecule antagonists of peroxisome proliferator-activated receptor gamma signaling (AID 588537; active means well fitted inhibition curve with a large enough effect in the signal ratio, with a control signal flat, not every such curve was filed as active; inconclusive means small, poorly fitted or top-dose-only effect, or effect the other way, or a change in a side signal; the % refers to the signal ratio;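 further: reporter cells co-stimulated with 50 nM rosiglitazone agonist during compound treatment; % of control where 0% means no effect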). The essentials: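 Inhibitors of agonist-stimulated UAS-bla reporter activity were sought in HEK293 cells; rosiglitazone (50 nM) defined full signal and DMSO baseline. Curves fitted to Hill model gave IC50 and efficacy.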
The target in assay [6] is Vitamin D3 receptor (Homo sapiens) (UniProt P11473). Briefly: qHTS assay for small molecule antagonists of vitamin D receptor signaling (AID 588541; calls by dose curve;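 further: receptor activated by calcitriol during compound treatment; series mostly up to about 77 µM; on the % scale 0 is the no-effect control and ±100 the full control effect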). In short, it runs like this: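 Antagonist-mode beta-lactamase reporter assay: HEK293T VDR-UAS-bla cells were exposed to titrated compound alongside 1-alpha,25-dihydroxyvitamin D3 at 3 nM final for 16 h. Values were normalized to the 50 nM agonist control and DMSO basal, with IC50 and efficacy from Hill equation fits.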

Assay [7] is described as follows: qHTS assay for small molecule agonists of retinoid X receptor alpha signaling (AID 588544; calls by dose curve;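 on activation: 0% = DMSO basal wells and 100% = reference agonist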). The settings on record: HEK293T RXRa-UAS-bla, beta-lactamase reporter, 18 h; 530 nm emission.
Assay [8] has as its target Retinoic acid receptor RXR-alpha (Homo sapiens) (UniProt P19793). The assay is described as above.
Assay [9] has as its target Thyroid hormone receptor beta (Homo sapiens) (UniProt P10828). Briefly: qHTS assay for small molecule agonists of thyroid hormone receptor beta signaling (AID 588545; calls by dose curve). In short, it runs like this: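 In this cell-based screen, titrated compounds act on HEK 293 cells held in medium with 2% charcoal/dextran FBS, NEAA and pyruvate for 18 hrs at 37 C. Responses are expressed relative to T3 (10 nM) as 100% and basal DMSO as 0%.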

The nature of assay [10]: qHTS assay for small molecule antagonists of retinoid X receptor alpha signaling (AID 588546; active means well fitted inhibition curve with a large enough effect in the signal ratio, with a control signal flat, not every such curve was filed as active; inconclusive means small, poorly fitted or top-dose-only effect, or effect the other way, or a change in a side signal; inactive means no such curve, though single readings can be large or run the other way; the % refers to the signal ratio; further: potency means the concentration at half of the fitted maximal effect). The settings on record: HEK293T RXRa-UAS-bla, beta-lactamase ratio, antagonist mode; measured here: W530 green channel, cytotoxicity proxy. In short, it runs like this: (§1)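 Beta-lactamase reporter inhibition, read as CCF4 fluorescence ratio (ex 405, em 460/530 nm) after 2 h at RT. HEK293T UAS-bla cells, 2500/well, were stimulated with 9-cis-RA at 500 or 100 nM final alongside test compound for 18 h at 37 C.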

The nature of assay [11]: qHTS assay for small molecule activators of the p53 signaling pathway (AID 651743; active means well fitted activation curve with a large enough effect in the signal ratio, not every such curve was filed as active; inconclusive means small, poorly fitted or top-dose-only effect, or a change in a side signal; the % refers to the signal ratio; further: potency means the concentration at half of the fitted maximal effect; on activation: series mostly up to about 92 µM; % of control where 0% means no effect). The conditions noted are these: HCT-116 p53RE-bla, beta-lactamase FRET ratio, 16 h; activation: stronger effect = higher value. In short, it runs like this:
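Screen for p53 pathway agonists uses stably transfected p53RE-bla HCT-116 cells, 4,000 per well, treated 16 h at 37 C with compounds in DMSO.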

A short description of assay [12]: qHTS assay for environmental chemicals that activate the Aryl hydrocarbon Receptor (AhR) signaling pathway (AID 651777). Further: % of control where 0% means no effect; nearly all actives have a fitted effect of over 15% in size. The conditions noted are these: 1A2-DRE human hepatoma cells, luciferase, 24 h; activation: stronger effect = higher value. In short, it runs like this: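 Stable CYP1A2 promoter/DRE-luciferase human hepatoma line treated 24 hr; One-Glo luminescence, 30 min RT.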

Assay [13] has as its target Peroxisome proliferator-activated receptor alpha (Homo sapiens) (UniProt Q07869). Briefly: qHTS assay for small molecule agonists of the peroxisome proliferator-activated receptor alpha (PPARalpha) signaling pathway (AID 651778). Further: % of control where 0% means no effect. The conditions noted are these: PathHunter PPARalpha complementation, chemiluminescence, 6 h; max response: stronger effect = higher value. The essentials: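 Chemiluminescence from complemented enzyme reported PPARalpha activation in cells after 6 hr of compound treatment at 37 C. The detection reagent was incubated for 60 min at room temperature, and compounds were scored as agonists.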

Assay [14] is described as follows: qHTS assay for small molecule agonists of the antioxidant response element (ARE) signaling pathway measured by Nrf2-dependant transcriptional activity (AID 720636; active means well fitted curve in the direction sought with a large enough effect in the repeat runs; inconclusive means weak or mixed curves; inactive means no such curve, though single readings can be large; an effect the other way counts as inactive or inconclusive;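 further: HepG2 cells with an ARE-driven luciferase reporter; % of control where 0% means no effect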). In short, it runs like this: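 Reporter gene assay, HepG2 ARE-luc: 16 hr compound, 37 C, 5% CO2; read-out luciferase luminescence.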
Assay [15] can be described thus: qHTS assay for small molecule agonists of the antioxidant response element (ARE) signaling pathway measured by Nrf2-dependant transcriptional activity - cell viability counter screen (AID 720653; active means well fitted curve in the direction sought with a large enough effect in the repeat runs; inconclusive means weak or mixed curves; inactive means no such curve, though single readings can be large; an effect the other way counts as inactive or inconclusive; further: on the % scale 0 is the no-effect control and ±100 the full control effect). The settings on record: ARE-bla HepG2 viability, CellTiter-Glo ATP luminescence, 16 h; max response: stronger effect = lower value. In short, it runs like this: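 Cytotoxicity counter screen: intracellular ATP quantified by CellTiter-Glo luminescence in the same ARE-bla HepG2 plates, after 16 h compound exposure and a 2 h beta-lactamase substrate step.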

The nature of assay [16]: qHTS assay for cell viability of HEK293 cells (AID 743288). Further: on the % scale 0 is the no-effect control and ±100 the full control effect; nearly all actives have a fitted effect of over 50% in size. The conditions noted are these: ATP luminescence (CellTiter-Glo), 18 h; max response: stronger effect = lower value. The essentials:
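Parental HEK293 cells, 2,000 per well, preincubated at least 5 h at 37 C, then exposed to compounds in DMSO for 18 h at 37 C. Viability by CellTiter-Glo ATP luminescence after 30 min at room temperature.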

The nature of assay [17]: qHTS assay for cell viability of the p53RE-bla HCT-116 cell line (AID 743292). Further: on the % scale 0 is the no-effect control and ±100 the full control effect; nearly all actives have a fitted effect of over 55% in size. In short, it runs like this:
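Readout: CellTiter-Glo luminescence after 30 min RT. Treatment: compounds in DMSO, 16 h, 37 C. Cells: CellSensor p53RE-bla HCT-116, 4,000/well, preincubated 5 h.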

Assay [18] deals with Nuclear receptor subfamily 1 group I member 2 (Rattus norvegicus) (UniProt Q9R1A7). Briefly: qHTS assay for small molecule activators of the rat pregnane X receptor (rPXR) signaling pathway (AID 651751; call rule not given here; further: 0% is about no effect). The conditions noted are these: rPXR reporter cells, luciferase (One-Glo), 24 h.
Assay [19] has as its target Retinoic acid receptor RXR-alpha (Homo sapiens) (UniProt P19793). Kind of assay: qHTS assay for small molecule antagonists of retinoid X receptor alpha signaling (AID 588546). Further: potency means the concentration at half of the fitted maximal effect.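 On max response: cells stimulated with 9-cis-retinoic acid as agonist; on the % scale 0 is the no-effect control and ±100 the full control effect.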 The conditions noted are these: HEK293T RXRa-UAS-bla, beta-lactamase ratio, antagonist mode. In short, it runs like this: as §1
For assay [20], the target named is Thyroid hormone receptor beta (Homo sapiens) (UniProt P10828). Kind of assay: qHTS assay for small molecule antagonists of thyroid hormone receptor beta signaling (AID 588547; active means well fitted inhibition curve with a large enough effect in the signal ratio, with a control signal flat, not every such curve was filed as active; inconclusive means small, poorly fitted or top-dose-only effect, or effect the other way, or a change in a side signal; the % refers to the signal ratio;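 further: cells stimulated with 0.4 nM T3 agonist during compound exposure; series mostly up to about 77 µM; on the % scale 0 is the no-effect control and ±100 the full control effect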). The settings on record: TR-UAS-bla HEK293, beta-lactamase ratio, antagonist mode, 18 h. In short, it runs like this:
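Inhibition of T3-driven (0.4nM final) beta-lactamase reporter activity was measured over 0.59 nM to 92 uM compound after 18 h at 37 C. The cells were GripTite HEK293 TR-UAS-bla in charcoal/dextran-stripped serum, with CCF4 ratio read-out and IC50 from Hill fits.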

Nuclear receptor subfamily 1 group I member 2 (Rattus norvegicus), sequence (Q9R1A7 whole entry, looked up): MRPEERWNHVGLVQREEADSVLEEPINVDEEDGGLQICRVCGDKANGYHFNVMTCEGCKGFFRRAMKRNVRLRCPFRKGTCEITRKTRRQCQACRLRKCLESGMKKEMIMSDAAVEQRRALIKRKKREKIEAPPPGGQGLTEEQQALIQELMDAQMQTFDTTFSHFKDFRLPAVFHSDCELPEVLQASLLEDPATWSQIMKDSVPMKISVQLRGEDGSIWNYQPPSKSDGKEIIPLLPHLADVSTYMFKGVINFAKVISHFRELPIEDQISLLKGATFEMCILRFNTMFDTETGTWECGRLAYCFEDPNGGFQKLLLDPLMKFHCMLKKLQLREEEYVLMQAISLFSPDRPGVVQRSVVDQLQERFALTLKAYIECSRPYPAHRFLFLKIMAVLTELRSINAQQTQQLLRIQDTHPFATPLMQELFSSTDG
Retinoic acid receptor RXR-alpha (Homo sapiens), sequence (P19793 whole entry, looked up): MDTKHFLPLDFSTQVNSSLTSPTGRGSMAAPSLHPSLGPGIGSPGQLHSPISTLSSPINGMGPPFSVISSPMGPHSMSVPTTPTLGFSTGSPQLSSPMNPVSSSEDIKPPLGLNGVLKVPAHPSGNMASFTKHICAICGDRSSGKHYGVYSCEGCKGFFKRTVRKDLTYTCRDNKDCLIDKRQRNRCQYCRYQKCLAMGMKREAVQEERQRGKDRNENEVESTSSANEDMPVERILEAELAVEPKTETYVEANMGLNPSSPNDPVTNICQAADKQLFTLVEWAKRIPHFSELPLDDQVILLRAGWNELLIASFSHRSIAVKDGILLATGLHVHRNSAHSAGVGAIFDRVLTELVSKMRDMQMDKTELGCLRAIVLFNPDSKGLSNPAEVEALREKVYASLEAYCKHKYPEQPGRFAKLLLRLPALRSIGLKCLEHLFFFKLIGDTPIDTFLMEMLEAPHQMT
Peroxisome proliferator-activated receptor delta (Homo sapiens), sequence (Q03181 whole entry, looked up): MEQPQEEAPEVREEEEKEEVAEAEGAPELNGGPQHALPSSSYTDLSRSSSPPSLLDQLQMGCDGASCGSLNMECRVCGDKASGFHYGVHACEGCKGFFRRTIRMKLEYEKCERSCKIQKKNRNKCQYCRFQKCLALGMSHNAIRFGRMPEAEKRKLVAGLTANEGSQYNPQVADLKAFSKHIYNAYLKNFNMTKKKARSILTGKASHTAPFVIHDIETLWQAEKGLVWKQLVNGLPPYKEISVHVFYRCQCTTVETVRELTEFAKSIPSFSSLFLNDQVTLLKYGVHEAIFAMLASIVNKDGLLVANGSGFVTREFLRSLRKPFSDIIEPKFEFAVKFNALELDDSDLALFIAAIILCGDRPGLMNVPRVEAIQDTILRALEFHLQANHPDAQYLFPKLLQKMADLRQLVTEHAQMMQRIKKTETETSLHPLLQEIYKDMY
Peroxisome proliferator-activated receptor gamma (Homo sapiens), sequence (P37231 whole entry, looked up): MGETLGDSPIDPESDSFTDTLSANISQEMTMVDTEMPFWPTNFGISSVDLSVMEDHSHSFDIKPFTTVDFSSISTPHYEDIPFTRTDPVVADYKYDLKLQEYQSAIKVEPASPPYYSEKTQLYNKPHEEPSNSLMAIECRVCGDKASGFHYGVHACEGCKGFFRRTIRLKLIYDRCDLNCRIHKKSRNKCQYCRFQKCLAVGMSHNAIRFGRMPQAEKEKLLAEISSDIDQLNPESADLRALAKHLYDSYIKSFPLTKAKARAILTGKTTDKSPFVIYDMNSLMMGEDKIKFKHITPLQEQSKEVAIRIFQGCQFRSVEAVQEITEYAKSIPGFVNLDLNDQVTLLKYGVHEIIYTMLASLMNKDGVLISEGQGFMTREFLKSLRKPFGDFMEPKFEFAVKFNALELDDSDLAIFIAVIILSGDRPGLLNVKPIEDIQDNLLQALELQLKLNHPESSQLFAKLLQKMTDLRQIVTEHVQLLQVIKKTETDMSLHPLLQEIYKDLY
Thyroid hormone receptor beta (Homo sapiens), sequence (P10828 whole entry, looked up): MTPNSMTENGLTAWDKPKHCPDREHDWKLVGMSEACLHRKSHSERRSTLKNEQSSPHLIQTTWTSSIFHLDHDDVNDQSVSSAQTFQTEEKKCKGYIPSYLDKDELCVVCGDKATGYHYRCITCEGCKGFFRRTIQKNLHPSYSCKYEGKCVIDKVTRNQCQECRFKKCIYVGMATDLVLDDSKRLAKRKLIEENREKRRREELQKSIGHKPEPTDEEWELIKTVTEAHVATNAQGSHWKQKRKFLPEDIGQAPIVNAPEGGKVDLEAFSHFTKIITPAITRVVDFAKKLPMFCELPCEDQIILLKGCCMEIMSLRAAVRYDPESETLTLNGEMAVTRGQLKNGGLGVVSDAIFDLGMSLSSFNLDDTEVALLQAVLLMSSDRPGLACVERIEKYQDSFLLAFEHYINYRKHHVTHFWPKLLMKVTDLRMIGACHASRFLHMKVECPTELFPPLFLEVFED
Peroxisome proliferator-activated receptor alpha (Homo sapiens), sequence (Q07869 whole entry, looked up): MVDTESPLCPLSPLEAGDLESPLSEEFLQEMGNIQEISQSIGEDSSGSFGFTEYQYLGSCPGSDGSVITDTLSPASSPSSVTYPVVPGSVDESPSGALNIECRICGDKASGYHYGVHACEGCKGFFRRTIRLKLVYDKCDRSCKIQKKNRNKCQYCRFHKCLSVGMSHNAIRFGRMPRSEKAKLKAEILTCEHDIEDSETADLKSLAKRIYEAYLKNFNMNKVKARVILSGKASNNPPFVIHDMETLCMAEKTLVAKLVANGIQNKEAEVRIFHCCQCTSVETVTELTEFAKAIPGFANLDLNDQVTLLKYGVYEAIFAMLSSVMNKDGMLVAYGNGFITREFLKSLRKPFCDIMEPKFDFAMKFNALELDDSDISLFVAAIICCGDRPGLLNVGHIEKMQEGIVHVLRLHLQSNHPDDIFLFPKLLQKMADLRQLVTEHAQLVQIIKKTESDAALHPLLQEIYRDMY
Estrogen receptor (Homo sapiens), sequence (P03372 whole entry, looked up): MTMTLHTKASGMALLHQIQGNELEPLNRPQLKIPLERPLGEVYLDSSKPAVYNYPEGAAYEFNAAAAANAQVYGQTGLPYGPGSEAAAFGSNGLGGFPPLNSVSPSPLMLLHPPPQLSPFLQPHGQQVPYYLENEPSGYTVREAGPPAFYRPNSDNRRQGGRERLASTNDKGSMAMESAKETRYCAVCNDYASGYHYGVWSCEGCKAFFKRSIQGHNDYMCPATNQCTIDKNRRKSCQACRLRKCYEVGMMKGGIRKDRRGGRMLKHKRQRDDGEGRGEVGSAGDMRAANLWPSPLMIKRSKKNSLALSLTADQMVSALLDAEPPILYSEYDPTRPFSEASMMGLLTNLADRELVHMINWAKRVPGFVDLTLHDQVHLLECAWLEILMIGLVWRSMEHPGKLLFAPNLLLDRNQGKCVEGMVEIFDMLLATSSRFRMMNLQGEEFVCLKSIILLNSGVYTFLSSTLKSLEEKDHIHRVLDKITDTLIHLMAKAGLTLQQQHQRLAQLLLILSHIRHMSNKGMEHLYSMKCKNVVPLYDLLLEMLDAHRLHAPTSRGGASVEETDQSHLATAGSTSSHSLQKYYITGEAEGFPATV
Vitamin D3 receptor (Homo sapiens), sequence (P11473 whole entry, looked up): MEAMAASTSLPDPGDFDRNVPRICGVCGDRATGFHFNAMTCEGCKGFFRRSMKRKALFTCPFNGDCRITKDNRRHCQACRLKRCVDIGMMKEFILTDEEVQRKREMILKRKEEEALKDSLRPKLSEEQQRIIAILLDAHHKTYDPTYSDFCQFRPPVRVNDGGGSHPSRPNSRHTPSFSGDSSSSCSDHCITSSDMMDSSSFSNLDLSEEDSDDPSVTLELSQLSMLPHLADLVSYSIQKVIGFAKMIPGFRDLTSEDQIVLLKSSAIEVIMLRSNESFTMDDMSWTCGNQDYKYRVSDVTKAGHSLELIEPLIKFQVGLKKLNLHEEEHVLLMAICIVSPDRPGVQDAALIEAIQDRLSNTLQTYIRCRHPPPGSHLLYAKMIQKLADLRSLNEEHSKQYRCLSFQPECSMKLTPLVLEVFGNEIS

As for `CC(C)(c1ccccc1)c1cc(-n2nc3ccccc3n2)c(O)c(C(C)(C)c2ccccc2)c1`, the Potency result in assay [1], in [2], in assay [4], in [5], in assay [6] and in assay [8] was “inactive” in each case. Further, the Potency result in assay [9], in assay [14] and in [17] was “inactive” each time. The outcome in assay [3] was inactive. Also, the max response was -5.71% in [7]; -10.8% in [10]; -0.734% (inactive) in [13]; 4.77% (inactive) in [15]; -7.76% (inactive) in assay [16]; 2.09% (inactive) in [18]. The activation is -0.652% (inactive) in assay [11] and -0.0851% (inactive) in [12].
On to `Cc1c(COC(=O)C2C(/C=C(\Cl)C(F)(F)F)C2(C)C)cccc1-c1ccccc1` (stereo not drawn), for which the Potency entry in [1], in assay [2], in [4], in [5], in assay [6] and in [9] was “inactive” in each case. Moreover, in assay [14], the Potency result is “inactive”. Besides, the result in assay [3] was inactive. Further, the max response in assay [10] was 1.28%; in assay [19], -11.6% (inactive); in [13] it was -0.35% (inactive); in [15], -14.6% (inactive); in assay [16], -17.7% (inactive). The activation was 2.17% (inactive) in [11] and -0.984% (inactive) in [12].
Take `COP(=S)(OC)Oc1nc(Cl)c(Cl)cc1Cl`: the Potency result in assay [1], in assay [2], in assay [9], in assay [14] and in assay [17] was “inactive” in each case. Moreover, the max response in [10] is 2.88%; in assay [19] it was 15.1% (inactive); in [13], -0.488% (inactive); in [15] it was -2.62% (inactive); in assay [16], -14.5% (inactive); in assay [18] it was -1.85% (inactive). In addition, the results for the activation in assay [11] and in assay [12] were 10.9% (inactive) and 0.0215% (inactive), respectively.
For `CC1(c2ccc(Oc3ccccc3)cc2)OC(=O)N(Nc2ccccc2)C1=O` (stereo not drawn), the Potency is 15.8 µM [inhibitor] (active) in assay [1], 31.6 µM (active) in assay [19] and 5.01 µM (active) in assay [11]. Also, in assay [3], the call was inactive. Moreover, the max response in assay [10] was 19.6%; in assay [13], 11.6% (inactive); in assay [15], -28.5% (inactive); in [16], -20.8% (inactive). Besides, the activation in [12] is 4.76% (inactive).
For `c1cc(OCC2CO2)cc(OCC2CO2)c1` (stereo not drawn), the Potency in [1] is 31.6 µM [inconclusive] (active); in assay [11] it was 25.1 µM (active). Besides, the call in assay [3] was inactive. Also, the Potency entry in assay [5] and in assay [14] was “inactive” throughout. In addition, the max response in assay [10] was found to be 6.7%. Also, the activity change % (negative = inhibition) in assay [20] is 15% (inactive).
Consider `CC(=O)[C@H]1[C@H](C#N)C[C@H]2[C@@H]3CC=C4C[C@@H](O)CC[C@]4(C)[C@H]3CC[C@@]21C`, for which, in assay [1], the Potency entry was “inactive”. In assay [20], the activity change % (negative = inhibition) is 6.3% (inactive).
As for `Cn1cc(-c2ccccc2)c(=O)c(-c2cccc(C(F)(F)F)c2)c1`, the Potency entry in assay [1], in assay [2], in assay [5], in assay [9], in assay [14] and in [17] was “inactive” in each case. Moreover, the max response in [10] is 0.227%; in assay [19] it was -21.3% (inactive); in assay [13], 1.29% (inactive); in assay [15] it was -0.838% (inactive); in assay [16], -5.04% (inactive); in [18], 0.923% (inactive). In addition, the activity change % (negative = inhibition) in assay [20] was 1.65% (inactive). Moreover, the activation in [11] is -5.34% (inactive); in assay [12], 0.553% (inactive).
On to `CS(=O)(=O)c1cc(C(F)(F)F)ccc1C(=O)c1cnoc1C1CC1`, for which the Potency entry in [1], in [2], in [5], in [6], in [9] and in assay [17] was “inactive” throughout. Also, the call in assay [3] was inactive. The max response in assay [10] is -9.9%; in [13], -3.75% (inactive); in assay [15], -9.62% (inactive); in [16] it was -14.1% (inactive); in assay [18], -4.39% (inactive). Besides, the activation in [11] was -1.28% (inactive); in [12], -0.804% (inactive).
